Measurements: the OligoGym collection

Molecular target: CRTAM
Test: pooled miR-30 sensor sort-seq; sequence = guide strand
Conditions: shRNA
Also: reference of the scale not given here.

Row | Sequence | sensor-assay potency score (higher = more potent)
1 | TTAAACTACAAGCTTTATGTGC | -0.391
2 | TTTGTGATGTAGTTCATGCAAC | -0.216
3 | TTGATCTGTAACTTTCTAGTGT | 0.218
4 | TTTGTGCTTACAGAGTCGCTGT | -0.405
5 | TTGAATGTTGTACATTTTCCTT | -1.1
6 | TTGACCTTGATCTGTAACTTTC | -1.09
7 | TTTTCTTTCTTGCCAGTCCTAA | -0.265
8 | TTAGCTGCTCACACTGACCCTG | -0.252
9 | TAGCTGCTCACACTGACCCTGA | -0.659
10 | TTTGCTTCTGAGTACAACTTTG | -0.892
11 | TAGTATTACATTTCTTCCCATC | -0.999

Molecular target: CRX
Test: as above
Conditions: shRNA

Row | Sequence | sensor-assay potency score (higher = more potent)
12 | TTTGACTTCTTCTTGGAGCAAG | -0.501
13 | TTGGTTTGACTTCTTCTTGGAG | -0.00294
14 | TGAGAGAATCACTAGGACCTGT | -0.0623
15 | TGTAGGAATCTGAGATGCCCAG | -0.841
16 | TAGGTCATGGCATAGGGGGCGG | -1.09
17 | TGATCCTTGTAGTCCAGAGGGT | -0.793
18 | TAGGTGAATTTCCAGGTGCCCG | -1.41
19 | TAGCTCTGGCCTGATAGGGAGG | -0.851
20 | TTGTAGTCCAGAGGGTCCATGG | -1.32
21 | TTTCTCAGGAATGCCATCCCGG | -0.63
22 | TTGTAGGTGAATTTCCAGGTGC | -0.434
23 | TTGATCTTCAGAGCCACCTCCT | -0.746
24 | TTCAGAGCCACCTCCTCACGGG | -0.313
25 | TGAACCAAACCTGAACCCTGGA | -0.615
26 | TTGAACCAAACCTGAACCCTGG | -0.194
27 | TTTGGTTTGACTTCTTCTTGGA | 0.763
28 | ACTCTGATCCTTGTAGTCCAGA | -1.36
29 | TTCTGAAGCCTGGAGCTCGTGG | -0.966
30 | TAGACGTCTGGGTACTGGGTCT | -0.0426
31 | AATTCCAAGCTATCCACGGGGC | -0.328
32 | AATAGGAGCTCGGAGACCCATA | -1.54
33 | TGTAAGCTGAACACCGAGCTGT | 0.575

Molecular target: CRYGS
Test: as above
Conditions: shRNA

Row | Sequence | sensor-assay potency score (higher = more potent)
34 | TCGGTGGTTTCATACATCTGAC | -1.43
35 | TTTCATACATCTGACCACTAAA | -1.27
36 | TAATGGAGTTGCAGCGACTTAG | -1.4
37 | TTGAAAATTTTTGTCTTCATAG | -1.17
38 | TGAACAGCTCTGCAGGAGCTGA | -1.21
39 | TGGAGTTGCAGCGACTTAGGTA | -0.835
40 | TCCACTTTAATGGAGTTGCAGC | -1.52
